Only a selection was taken, and hits are over-represented in it overall.
ALOX12 inh = Primary qHTS assay for inhibitors of human arachidonate 12S-lipoxygenase (ALOX12): Round 2; Polyunsaturated fatty acid lipoxygenase ALOX12 (Homo sapiens), P18054; AID 1671190, 2021; hit rate 1.1% among 580,000; purified 12hLO, xylenol orange hydroperoxide absorbance; Potency, µM (highest dose often 108 µM), for the others: top-dose activity change, negative = inhibition, actives largely listed as inhibitors; further: potency means the concentration at half of the fitted maximal effect
Target sequence (P18054 whole entry, looked up): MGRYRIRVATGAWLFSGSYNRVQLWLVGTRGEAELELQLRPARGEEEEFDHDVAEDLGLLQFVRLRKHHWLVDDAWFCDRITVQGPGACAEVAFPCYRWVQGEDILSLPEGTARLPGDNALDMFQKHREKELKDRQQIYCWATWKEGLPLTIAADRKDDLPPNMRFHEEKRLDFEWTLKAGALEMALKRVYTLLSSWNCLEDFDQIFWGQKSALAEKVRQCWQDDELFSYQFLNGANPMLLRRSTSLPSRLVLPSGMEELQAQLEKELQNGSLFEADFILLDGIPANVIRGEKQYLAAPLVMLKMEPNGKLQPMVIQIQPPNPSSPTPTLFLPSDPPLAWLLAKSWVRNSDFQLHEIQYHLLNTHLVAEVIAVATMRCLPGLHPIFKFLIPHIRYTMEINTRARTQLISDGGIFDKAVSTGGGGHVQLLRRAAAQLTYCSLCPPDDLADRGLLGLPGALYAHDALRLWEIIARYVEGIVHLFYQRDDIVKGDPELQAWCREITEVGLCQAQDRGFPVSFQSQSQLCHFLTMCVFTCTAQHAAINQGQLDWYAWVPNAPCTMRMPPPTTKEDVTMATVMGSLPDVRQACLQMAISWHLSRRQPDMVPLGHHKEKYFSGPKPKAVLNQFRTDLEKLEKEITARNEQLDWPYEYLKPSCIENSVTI
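Purified human 12hLO (150 nM final) in 25 mM Hepes, 0.01% Triton X-100, pH 7.0 was preincubated 15 min at room temperature with compound. Then 40 uM arachidonic acid was added, 30 min. Hydroperoxide was read by Fe-XO absorbance ratio 573/405 nm.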
HT1080NT lethal = qHTS for induction of synthetic lethality in tumor cells producing 2HG: qHTS for the HT-1080-NT fibrosarcoma cell line; HT-1080-NT fibrosarcoma viability, CellTiter-Glo ATP luminescence, 48 h; Potency, µM (series often up to 46.1 µM), for the others: top-dose activity, negative = less viability, hits mostly cytotoxic; hit rate 1.6% among 360,000;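 further: NT is the 2HG producing partner of a matched IDH1 knockdown line; potency means the concentration at half of the fitted maximal effect; 0% = DMSO-treated cells and -100% = media-only wells without cells; nearly all actives have a fitted effect of over 55% in size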
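Toxicity toward the 2HG-producing NT line was scored as %Activity, normalised to DMSO and no-cell wells, from CellTiter-Glo luminescence after 48 hours' treatment.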
DT40 TDP1 CPT = qHTS for Inhibitors of human tyrosyl-DNA phosphodiesterase 1 (TDP1): qHTS in cells in presence of CPT; chicken DT40 Tdp1-/-;hTDP1 cells + 20 nM CPT, ATP luminescence, 48 h; Potency, µM (highest dose often 46.2 µM), without a hit: at the top dose activity change, negative = growth inhibition, actives largely listed as inhibitors; hit rate 12% among 420,000; AID 686979, 2013; further: potency means the concentration at half of the fitted maximal effect; nearly all actives have a fitted effect of over 55% in size
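Chicken DT40 Tdp1-/- cells complemented with human TDP1, 400 cells/well, exposed to compounds plus 20 nM camptothecin for at least 48 h at 37 C; viability read as ATP content by CellTiter-Glo luminescence.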
IL1B secr inh = qHTS for Inhibitors of Inflammasome Signaling: IL-1-beta AlphaLISA Primary Screen | THP-1 LPS/ATP IL-1B secretion, AlphaLISA, 16 h; stronger effect = lower value | activity change, % at 57.5 µM | hit rate 4.7% among 360,000 | AID 743279, 2014; in the data active means activity change below about -50%; inconclusive means mostly about -30% to -49%
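THP-1 cells pretreated 1 hr with compounds (up to 57.5 uM final), then stimulated with LPS (250 ng/mL final) plus ATP (1.25 mM final); secreted IL-1B measured by AlphaLISA after 16 hr, decreased signal indicating inhibition.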
TDP1 cell noCPT = qHTS for Inhibitors of human tyrosyl-DNA phosphodiesterase 1 (TDP1): qHTS in cells in absence of CPT; DT40 Tdp1-/- hTDP1 cells, no CPT, ATP luminescence, 48 h; Potency, µM (highest dose often 46.2 µM), for inactives: top-dose activity change, negative = growth inhibition, actives largely listed as inhibitors; hit rate 15% among 420,000; AID 686978, 2013; further: potency means the concentration at half of the fitted maximal effect; nearly all actives have a fitted effect of over 55% in size
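Chicken DT40 Tdp1-/- cells stably complemented with human TDP1 were seeded at 400 cells/well with DMSO in place of 20 nM camptothecin. After compound pinning, cells grew at least 48 hr at 37 °C; viability read by CellTiter-Glo luminescence.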
HT1080 IDH1KD tx = qHTS for induction of synthetic lethality in tumor cells producing 2HG: qHTS for the HT-1080-IDH1KD cell line | HT-1080 IDH1 knockdown viability, ATP luminescence, 48 h | Potency, µM (doses to about 46.1 µM), without a hit: top-dose activity, negative = toxicity, actives largely listed as cytotoxic | hit rate 2% among 360,000;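 further: potency means the concentration at half of the fitted maximal effect; 0% = DMSO wells and -100% = cell-free medium wells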
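In this qHTS, HT-1080 cells depleted of IDH1 are exposed for 48 h at 37 °C to compound titrations. Toxicity is scored from CellTiter-Glo luminescence, with DMSO as full viability and medium alone as none.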
* = called active by the depositor; ? = inconclusive; / = no result given; [ ] = dose if it differs, or a comment. Unless noted, the call rests on the fitted dose curve; in most records, active means well fitted curve in the direction sought with a large enough effect; inconclusive means small, poorly fitted or top-dose-only effect, or another doubt; inactive means no such curve, though single readings can be large; an effect the other way counts as inactive or inconclusive. Unless noted, on the % scale 0 is the no-effect control and ±100 the full control effect.

SMILES	ALOX12 inh	HT1080NT lethal	DT40 TDP1 CPT	IL1B secr inh	TDP1 cell noCPT	HT1080 IDH1KD tx
COc1cc(OC)c(NC(=O)N2CCN(c3ccc(=O)n(-c4ccc(F)cc4)n3)CC2)cc1Cl	18%	/	/	/	/	/
COc1ccc(C(=O)NCc2ccc3c(c2)CCN3C(=O)c2ccc(F)cc2)cc1	4%	/	?	/	21µM*	/
COc1cc(OC)cc(C(=O)NCC(=O)NCCN2C(=O)S/C(=C\c3ccccc3Cl)C2=O)c1	3%	-1%	?	-10	?	-8%
O=C(OCc1cn([C@@H]2CN(CC3CCCCC3)[C@@H](c3ccc(Cl)cc3)C[C@H]2O)nn1)c1ccccc1	?	7%	-4%	6	-17%	9%
COCCNC(=O)Cn1cc2c(n1)-c1c(oc(C(=O)N3CCCC3)c1C)CC2	0%	/	-23%	/	-2%	/
Cc1cccc(N(C)c2ncnc3onc(-c4ccc(F)cc4)c23)c1C	-3%	?	?	40	16µM*	?
CCCCCn1ccc(=O)c2c(C(F)(F)F)nccc21	0%	1%	13µM*	17	18µM*	-12%
COc1ccccc1-c1nn2c(-c3cc(-c4ccccc4)n[nH]3)nnc2s1	/	/	6.3µM*	/	4.5µM*	/
CC1=C(C(=O)Nc2cccc(C(F)(F)F)c2)C2(CCCCC2)OC1=O	-22%	/	?	/	16µM*	/
O=C(CC1N=C2c3ccccc3N=C(SCC(=O)Nc3ccc(F)cc3)N2C1=O)NCc1ccco1 (stereo not drawn)	-18%	/	?	/	16µM*	/
CC(=O)c1ccc(NC(=O)CCc2c(C)nc3c(c2C)c(=O)n(C)c(=O)n3C)cc1	-17%	/	-10%	/	?	/
O=S(=O)(c1ccc(Cl)s1)N1CCN(Cc2ccccc2)CC1	-4%	9%	?	20	16µM*	8%
Cn1c(=O)c2c(nc(NCc3cccnc3)n2Cc2cccc(C(F)(F)F)c2)n(C)c1=O	1%	21µM*	18µM*	-10	7.3µM*	2%[9.24 µM]
CC(C)Cn1cnc2c(SCc3ccccc3Cl)nc(N)nc21	-8%	-21%	?	?	?	?
Cc1ccc(OCC(=O)Nc2ccc(S(=O)(=O)NC(C)(C)C)cc2)c(Br)c1	2%	/	/	/	/	/
CC(C)CCC(=O)NC1CCN(c2cnn(C)c(=O)c2)CC1	17%	/	/	/	/	/
Oc1ccc(Br)cc1C1C=C(c2ccc3c(c2)OCO3)NC(c2ccc(Br)cc2)N1 (stereo not drawn)	/	/	10µM*	/	7.9µM*	/
CCOC(=O)C1CCCN(C(=O)c2ccc3ncsc3c2)C1 (stereo not drawn)	-2%	0%	-20%	-1	-10%	-7%
COc1cn(-c2ccccc2)nc1C(=O)OCC(=O)NC1CCCC1	-21%	/	/	/	/	/
O=C(CCNC(=O)c1ccccc1Cl)Nc1ccc(Cl)c(C(F)(F)F)c1	-9%	-1%	?	-1	23µM*	-14%
OCC1(CNCc2cccnc2)C[C@@H](O)[C@@H](O)C1 (stereo partly drawn)	20µM*	/	/	/	/	/
COC[C@@H]1CN(c2cnccn2)C[C@H]1C(=O)NCCc1ccccn1	28%	/	/	/	/	/
Cc1ccc(Nc2nc(-c3c[nH]c(C(=O)N4CCCC4)c3)cs2)cc1F	-82%	/	/	/	/	/
CCCNC(=O)Nc1ccccc1CC(N)=O	59%	/	/	/	/	/
Cc1c(Cl)sn(-c2ccc(Cl)cc2)c1=O	4.5µM*	26µM*	0.26µM*	?	0.026µM*	2.6µM*
SMILES	ALOX12 inh	HT1080NT lethal	DT40 TDP1 CPT	IL1B secr inh	TDP1 cell noCPT	HT1080 IDH1KD tx
Cc1cccc(C)c1NC(=O)CNC(=O)Cc1ccccc1[N+](=O)[O-]	-5%	1%	-1%	3	-12%	13%
COc1ccc(CCNc2c(N)n(Cc3ccccc3)c(=O)[nH]c2=O)cc1OC	?	-6%	-96%	-55*	?	-2%
COc1ccc(CNC(=O)c2nc(-c3nn(-c4ccc(C)cc4)c(=O)n(C)c3=O)no2)cc1	-8%	/	/	/	/	/
Cc1ccccc1NC(=O)c1sc(NC(=O)COc2ccccc2)c(C#N)c1C	-11%	-9%	?	2	18µM*	-5%
CC1(C)CC(=O)C2=C(C1)Nc1ccccc1S2	25µM*	10%	-27%	-3	?	8%
CCCNC(=O)COC(=O)c1cccnc1Nc1ccccc1F	-15%	-1%	-27%	-9	16µM*	-2%
C=CCNC1=C2C[C@@H](C)C[C@H](OC)[C@H](O)[C@@H](C)/C=C(\C)[C@H](OC(N)=O)[C@@H](OC)/C=C\C=C(/C)C(=O)NC(=CC1=O)C2=O	/	/	1.1µM*	/	0.38µM*	/
